Test results: PubChem BioAssay

system: Noggin (protein binding on small-molecule microarray); assay: Noggin binders on small-molecule microarray, primary screen, biochemical, 635/667 nm fluorescence (AID 1095); settings: 635 nm fluorescence, higher = more signal;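 also: score merges 667 nm feature fluorescence with signal to noise over triplicate slides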

Row | SMILES | composite z-score
1 | O=C1c2ccccc2[C@](Cc2ccccc2I)(C(=O)O)[C@H](c2ccc(CO)cc2)N1Cc1ccccc1C(F)(F)F | 0.033
2 | C=CCN1C(=O)[C@@]2(O[C@@H](CCO)[C@H]([Si](C)(C)c3ccc(OC)cc3)[C@H]2C)c2cc(NC(C)=O)ccc21 | 1.23
3 | O=C1O[C@@H](c2ccccc2)[C@@H](c2ccccc2)N2[C@@H](c3ccc(O)cc3)[C@]3(C(=O)Nc4ccccc43)[C@@H](C(=O)NC[C@H](O)c3ccccc3)[C@H]12 | 0.753
4 | C=C(CCCC)C(=O)CC[C@@H](OC(=O)c1ccccc1-c1ccccc1C(=O)O)c1ccc(CO)o1 | 1.24
5 | COCCOC(=O)N1C(=O)[C@@]2(c3cc(C#CCCO)ccc31)[C@H](c1ccc(O)cc1)N1[C@H](c3ccccc3)[C@H](c3ccccc3)OC(=O)[C@H]1[C@@H]2C(=O)N1CCCCCCC1 | 1.29
6 | O=C(NCC(O)CO)[C@]1(CCS(=O)(=O)c2ccccc2)N=C(c2ccc(OCCCO)cc2)O[C@@H]1c1ccccc1 (stereo not given in full) | -0.203
7 | CC(C)NC(=O)[C@@H]1c2ccccc2C(=O)N(C2CCCCC2)[C@H]1c1ccc(CO)cc1 | -0.123
8 | CCOC(=O)C=Cc1cccc(OC)c1O | -1.09
9 | NC(=O)NCC#Cc1ccc2c(c1)[C@]1(C(=O)N2)[C@H](C(=O)NC[C@H](O)c2ccccc2)[C@H]2C(=O)O[C@H](c3ccccc3)[C@H](c3ccccc3)N2[C@@H]1c1ccccc1OCCO | 0.307
10 | CN1C(=O)C2C(C1=O)C1C=C(c3ccc(CO)cc3)C2C(C2CC2)N1Cc1cc2c(cc1Br)OCO2 (stereo not given) | 0.268
11 | O=C1OCCC/C=C\[C@H]2OC34C=CCN(Cn5nnc6ccccc65)C(=O)[C@H]3N(CCCO)C(=O)[C@@H]4C12 (stereo not given in full) | -0.9
12 | CC(C)N1C(=O)c2ccccc2[C@](C)(C(=O)NC2CC2)[C@@H]1c1ccc(CO)cc1 | 0.614
13 | O=C1C2C=CC(C(O)CCc3ccccc3)N(Nc3ccccc3)C2C(=O)N1c1ccccc1 (stereo not given) | 0.0749
14 | O=C1O[C@H](c2ccccc2)[C@H](c2ccccc2)N2[C@H]1[C@@H](C(=O)N1CCCCCCC1)[C@]1(C(=O)Nc3ccc(C#CC4=CCCCC4)cc31)[C@H]2c1ccc(O)cc1 | 2.3
15 | CC(C)OC(=O)C1=CCC(c2cccc(Cl)c2)O1 (stereo not given) | -0.523
16 | C=CCN1C(=O)[C@@]2(O[C@@H](CCO)[C@H]([Si](C)(C)c3ccc(OC)cc3)[C@H]2C)c2cc(N3C(=O)COc4ccccc43)ccc21 | 0.17
17 | C=CCC(OC(C)=O)[C@@H]1[C@@H](N(Cc2ccc(-c3ccccc3)cc2)C(=O)c2ccc(C)cc2)c2cc(OCCCO)ccc2N1C(=O)c1ccc2ccccc2n1 (stereo not given in full) | -0.267
18 | COCCOC(=O)N1C(=O)[C@@]2(c3cc(C#CC4=CCCCC4)ccc31)[C@H](c1ccc(OCCO)cc1)N1[C@H](c3ccccc3)[C@H](c3ccccc3)OC(=O)[C@H]1[C@@H]2C(=O)Nc1nc2ccccc2s1 | 0.772

Row | SMILES | composite z-score
19 | O=[N+]([O-])c1ccc(C[n+]2ccc(CCCO)cc2)o1 | 1.73
20 | C=C(C)[C@@H]1CC=C(C(O)C2C=CC3C(=O)N(Cc4ccccc4)C(=O)C3N2n2cnnc2)CC1 (stereo not given in full) | -0.305
21 | CCCNC(=O)[C@@]1(C)c2ccccc2C(=O)N(Cc2cc(F)cc(C(F)(F)F)c2)[C@H]1c1ccc(CO)cc1 | 0.0391
22 | CO[C@H]1O[C@H](CO)[C@@H](OC(=O)Nc2cccc(F)c2)[C@H](OC(=O)Nc2ccccc2-c2ccccc2)[C@@H]1OC(=O)Nc1ccccc1-c1ccccc1 | 0.615
23 | CCOC(=O)N1C(c2ccc(OCCCO)cc2)=NC(C(=O)OC)N1C(=O)OCC (stereo not given) | 1.42
24 | COCCCNC(=O)[C@@]1(Cc2ccccc2I)c2ccccc2C(=O)N(Cc2ccccc2)[C@H]1c1ccc(CO)cc1 | -1.27
25 | COc1ccc(C#Cc2ccc3c(c2)[C@]2(C(=O)N3)[C@H](C(=O)N3CCN(c4ncccn4)CC3)[C@H]3C(=O)O[C@H](c4ccccc4)[C@H](c4ccccc4)N3[C@@H]2c2ccc(O)cc2)cc1 | 0.496
26 | CN(C)CCCC[C@@H]1NC(=O)[C@@H]2C[C@H](C(=O)NCc3ccc(F)cc3)[C@H](c3cccc(OCCO)c3)N2C1=O | 1.97
27 | O=C1O[C@@H](c2ccccc2)[C@@H](c2ccccc2)N2[C@@H](c3ccc(O)cc3)[C@]3(C(=O)Nc4ccc(C#CCCO)cc43)[C@@H](C(=O)O)[C@H]12 | -0.222
28 | CC(C)NC(=O)[C@@]1(c2ccc([N+](=O)[O-])cc2)CC(=O)N(C(C)C)[C@@H]1c1ccc(CO)cc1 | -1.14
29 | C=CCC(OC(C)=O)[C@@H]1[C@@H](N(Cc2ccc(-c3cccc(C(F)(F)F)c3)o2)C(=O)Cc2ccc(OC)cc2)c2cc(OCCCO)ccc2N1C(=O)Cc1ccc(OC)cc1 (stereo not given in full) | -0.239
30 | C[n+]1ccc2ccc(O)cc2c1 | 1.01
31 | C=C(CCCC)/C(=C/C[C@H](OC(C)=O)c1ccc(CO)o1)c1cc(C(=O)OC)ccc1OC | 1.8
32 | COCCOC(=O)N1C(=O)[C@@]2(c3cc(C#Cc4ccc(OC)cc4)ccc31)[C@H](c1ccc(OCCO)cc1)N1[C@H](c3ccccc3)[C@H](c3ccccc3)OC(=O)[C@H]1[C@@H]2C(=O)N1CCc2cc(OC)c(OC)cc2C1 | 1.28
33 | CC(C)C(O)C1C=CC2C(=O)N(C)C(=O)C2N1N1CCCCC1 (stereo not given) | 0.315
34 | CCN(CC)c1ccc(N2CC=CC34O[C@@H]5C=CCOC(=O)[C@@H]5[C@H]3C(=O)N(CCCCCO)[C@@H]4C2=O)cc1 (stereo not given in full) | -0.769
35 | Cc1cc(C)c(C(O)C2C=CC3C(=O)NC(=O)C3N2Nc2ccccn2)c(C)c1 (stereo not given) | 0.0197
